Drawing on PubChem BioAssay (EPA / NIEHS), this text covers outcome and AC50 for five molecules.

Where “and” joins values, the source holds several entries; their conditions need not be identical. Equal entries are not always repeated. Inconclusive results are not listed. More than one record can exist for a structure, and the calls need not agree. Calls of active or inactive are those of the source. How the source made its calls, unless noted: active means hit-call score of the fitted dose curve at least 0.9, where 1 is the maximum; inactive means score below 0.9.

Assay [1] in a line: ATG_NFI_CIS: Attagene CIS-FACTORIAL HepG2 Assay for human Nuclear Factor I (NFI) (AID 2282989). The note with it: HepG2 cis-regulatory reporter, NFI response element transcription; actives raise or lower the signal. An outline of the steps: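 HepG2, transient MRTU, 24 h exposure; RNA→cDNA→PCR→FAM label→HpaI→CE fluorescence. Bidirectional fit, DMSO = baseline.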
Assay [2] has as its target Myc proto-oncogene protein (Homo sapiens) (UniProt P01106). Put plainly: ATG_Myc_CIS: Attagene CIS-FACTORIAL HepG2 Assay for human Myelocytomatosis (Myc) Proto-Oncogene Transcription Factor (AID 2282990). The conditions noted are these: HepG2, Attagene cis-reporter transcription factor activity; actives raise or lower the signal. In a few lines:
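Cells of the HepG2 human liver line bear multiple cis-driven reporter transcription units. Reporter mRNA after 24 h exposure is reverse-transcribed, amplified, labelled and resolved by capillary electrophoresis, with gain- or loss-of-signal fitting relative to DMSO.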

Assay [3] is described as follows: ATG_NF_kB_CIS: Attagene CIS-FACTORIAL HepG2 Assay for human Nuclear Factor Kappa B (NF-kB) (AID 2282991). The note with it: HepG2 Attagene cis-factorial NF-kB reporter mRNA; actives raise or lower the signal. An outline of the steps: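 HepG2, transient multi-reporter transfection, cis promoter elements (endogenous TFs). 24 h exposure. Total RNA → RT → PCR → 6-FAM label → HpaI → CE. Gain/loss vs DMSO.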

Assay [4] is described as follows: ATG_NRF2_ARE_CIS: Attagene CIS-FACTORIAL HepG2 Assay for human Nuclear Factor Erythroid 2 Related Factor 2 (NFR2) response to Antioxidant Response Elements (ARE) (AID 2282992).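 On AC50: reporter mRNA level measured by RT-PCR and capillary electrophoresis fluorescence.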 The conditions noted are these: HepG2 Attagene ARE/NRF2 reporter, transcription factor activity; actives raise or lower the signal. In a few lines: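 Multiplexed reporter mRNA profiling in HepG2 after a 24 h chemical exposure. Curves fitted in both directions relative to DMSO negative control.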

Assay [5] is described as follows: ATG_Oct_MLP_CIS: Attagene CIS-FACTORIAL HepG2 Assay for human Octamer-Binding Transcription Factor (Oct) (AID 2282993). The conditions noted are these: HepG2 Attagene cis-factorial Oct reporter, mRNA; actives raise or lower the signal. An outline of the steps: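 Multiplexed cis-reporter assay in human liver HepG2 cells, 24 h incubation. Reporter RNA amplified and labelled, then resolved by capillary electrophoresis; DMSO serves as negative control and baseline.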

Assay [6] addresses Cellular tumor antigen p53 (Homo sapiens) (UniProt P04637). Nature of the assay: ATG_p53_CIS: Attagene CIS-FACTORIAL HepG2 Assay for human p53 Transcription Factor (AID 2282994). The note with it: HepG2 p53 cis-element reporter, Attagene mRNA; actives raise or lower the signal. An outline of the steps: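 Multiplexed reporter mRNA assay in human HepG2 liver cells; cis-regulated units report endogenous factor activity. Values come from bidirectional curve fitting against DMSO negative control after 24 h treatment.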

Assay [7] has as its target human Peroxisome Proliferator-activated Receptor alpha (PPARa), PPARA (gene 5465) (UniProt Q07869). Put plainly: ATG_PPARa_TRANS: Attagene TRANS-FACTORIAL HepG2 Assay for human Peroxisome Proliferator-activated Receptor alpha (PPARa) (AID 2283001; active means hit-call score of the fitted dose curve at least 0.9, where 1 is the maximum;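 on AC50: potency for gain of reporter signal over DMSO so agonist or activator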). An outline of the steps:
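Read-out is fluorescence of reporter cDNA fragments resolved by capillary electrophoresis after RT-PCR. Human HepG2 liver cells carried transfected PPARa-Gal4 chimera and GAL4-UAS reporter units, treated 24 h; activity scored as increase over DMSO.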

In assay [8] the target is human Peroxisome Proliferator-activated Receptor delta (PPARd), PPARD (gene 5467) (UniProt Q03181). Put plainly: ATG_PPARd_TRANS: Attagene TRANS-FACTORIAL HepG2 Assay for human Peroxisome Proliferator-activated Receptor delta (PPARd) (AID 2283002; active means hit-call score of the fitted dose curve at least 0.9, where 1 is the maximum). An outline of the steps: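 Cell-based TRANS reporter: HepG2, transient MRTU transfection, 24 h exposure. Readout = reporter mRNA (RT-PCR/CE, 6-FAM). Gain-of-signal fit vs DMSO control.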

Assay [9] concerns the target human Retinoic Acid Receptor beta (RARb), RARB (gene 5915) (UniProt P10826). Nature of the assay: ATG_RARb_TRANS: Attagene TRANS-FACTORIAL HepG2 Assay for human Retinoic Acid Receptor beta (AID 2283004; active means hit-call score of the fitted dose curve at least 0.9, where 1 is the maximum). In a few lines:
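Fluorescent capillary-electrophoresis detection of GAL4-UAS reporter mRNA defines the endpoint, with induction over DMSO-treated wells scored as activity. Transiently transfected human hepatoma HepG2 cells expressing exogenous NR–Gal4 proteins are exposed to test chemicals for 24 h.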

The target in assay [10] is human Retinoic Acid Receptor gamma (RARg), RARG (gene 5916) (UniProt P13631). Put plainly: ATG_RARg_TRANS: Attagene TRANS-FACTORIAL HepG2 Assay for human Retinoic Acid Receptor gamma (RARg) (AID 2283009; active means hit-call score of the fitted dose curve at least 0.9, where 1 is the maximum). An outline of the steps:
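Transient transfection of HepG2 with multi-reporter constructs, then 24 h chemical treatment. Total RNA isolated, reverse-transcribed, PCR-amplified, fluorescently labelled and resolved by capillary electrophoresis; activity scored as mRNA induction versus DMSO.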

In assay [11] the target is Peroxisome proliferator-activated receptor gamma (Homo sapiens) (UniProt P37231). Put plainly: ATG_PPARg_TRANS: Attagene TRANS-FACTORIAL HepG2 Assay for human Peroxisome Proliferator-activated Receptor-gamma (PPARg) (AID 2283007; active means hit-call score of the fitted dose curve at least 0.9, where 1 is the maximum). An outline of the steps: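 Multiplexed reporter transcription units in HepG2, 24 h dosing, reporter transcripts quantified by fluorescent RT-PCR and capillary electrophoresis. Increase over DMSO scored.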

For assay [12], the target named is Nuclear receptor subfamily 1 group I member 2 (Homo sapiens) (UniProt O75469). Nature of the assay: ATG_PXR_TRANS: Attagene TRANS-FACTORIAL HepG2 Assay for human Pregnane X Receptor (PXR) (AID 2283008; active means hit-call score of the fitted dose curve at least 0.9, where 1 is the maximum). In a few lines:
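Measures mRNA induction of a GAL4-UAS-driven reporter in human HepG2 cells transiently expressing PXR fused to Gal4, following 24 h treatment. DMSO served as negative control and baseline.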

A short description of assay [13]: BSK_3C_TissueFactor: BioMAP Diversity Plus: 3C Assay for Tissue Factor Biomarker Activity (AID 2282997). The conditions noted are these: BioMAP 3C HUVEC, tissue factor biomarker readout; actives raise or lower the signal. In a few lines:
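Endothelial monolayers (human umbilical vein, primary) are dosed, incubated 24 h, and assayed for Tissue Factor by ELISA; DMSO serves as negative control for bidirectional fitting.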

Assay [14] is described as follows: BSK_3C_uPAR: BioMAP Diversity Plus: 3C Assay for Urokinase-type plasminogen activator receptor (uPAR) Biomarker Activity (AID 2282998). The note with it: BioMAP 3C HUVEC, uPAR biomarker ELISA; actives raise or lower the signal. In a few lines:
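Dose primary human umbilical vein endothelial cells, incubate 24 h, measure cell-surface uPAR by ELISA, then fit the signal in both directions against the DMSO negative control.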
(ELISA stands for enzyme-linked immunosorbent assay.)

Assay [15] is described as follows: BSK_3C_VCAM1: BioMAP Diversity Plus: 3C Assay for Vascular cell adhesion molecule 1 (VCAM1) Biomarker Activity (AID 2282999). The note with it: BioMAP 3C HUVEC, VCAM1 ELISA, cytokine-stimulated; actives raise or lower the signal. An outline of the steps:
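Endothelial cells from human umbilical vein are treated with test chemical. At 24 h, VCAM-1 is measured by ELISA, and responses in either direction are fitted relative to DMSO.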

Assay [16] in a line: BSK_4H_Eotaxin3: BioMAP Diversity Plus: 4H Assay for Eotaxin 3 Biomarker Activity (AID 2283000). The note with it: primary human endothelial cells (HUVEC); actives raise or lower the signal. An outline of the steps:
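ELISA quantitation of CCL26 (Eotaxin-3) protein from chemically dosed human vascular endothelial cells at 24 h; increases and decreases both scored relative to DMSO-treated baseline.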

Read-out in assay [17]: Intercellular Adhesion Molecule 1 (ICAM1), ICAM1 (gene 3383)
Nature of the assay: BSK_3C_ICAM1: BioMAP Diversity Plus: 3C Assay for Intercellular Adhesion Molecule 1 (ICAM1) Biomarker Activity (AID 2283003). The conditions noted are these: primary human endothelial cells (HUVEC); actives raise or lower the signal. In a few lines: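 ICAM-1 levels measured by ELISA after HUVEC cultures in the 3C system had been dosed for 24 h. Gain or loss of signal relative to DMSO was fitted in both directions.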

Assay [18] in a line: BSK_3C_Proliferation: Cell Proliferation Assessment in the BioMAP Diversity Plus: 3C Assay (AID 2283006).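 Further: potency may reflect either rise or fall in cell number versus DMSO.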 The conditions noted are these: primary human endothelial cells (HUVEC). An outline of the steps:
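Read-out is total protein by SRB absorbance at 560 nm, taken as a proxy for relative cell number. Primary human umbilical vein endothelium cultured below confluence was dosed for 48 h, TCA-fixed and SRB-stained; curves were fitted bidirectionally versus DMSO.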

Assay [19] deals with human RAR-related Orphan Receptor beta (RORb), RORB (gene 6096) (UniProt Q92753). Nature of the assay: ATG_RORb_TRANS: Attagene TRANS-FACTORIAL HepG2 Assay for human RAR-related Orphan Receptor beta (RORb) (AID 2283010; active means hit-call score of the fitted dose curve at least 0.9, where 1 is the maximum). An outline of the steps:
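Readout is reporter-gene mRNA induction, detected as fluorescence after RT-PCR and capillary electrophoresis, fitted for gain of signal against DMSO controls. Transiently transfected HepG2 liver cells carrying GAL4-UAS reporter constructs were treated for 24 hours.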

Chain of human Peroxisome Proliferator-activated Receptor delta (PPARd), PPARD (gene 5467) (Q03181 whole entry, looked up): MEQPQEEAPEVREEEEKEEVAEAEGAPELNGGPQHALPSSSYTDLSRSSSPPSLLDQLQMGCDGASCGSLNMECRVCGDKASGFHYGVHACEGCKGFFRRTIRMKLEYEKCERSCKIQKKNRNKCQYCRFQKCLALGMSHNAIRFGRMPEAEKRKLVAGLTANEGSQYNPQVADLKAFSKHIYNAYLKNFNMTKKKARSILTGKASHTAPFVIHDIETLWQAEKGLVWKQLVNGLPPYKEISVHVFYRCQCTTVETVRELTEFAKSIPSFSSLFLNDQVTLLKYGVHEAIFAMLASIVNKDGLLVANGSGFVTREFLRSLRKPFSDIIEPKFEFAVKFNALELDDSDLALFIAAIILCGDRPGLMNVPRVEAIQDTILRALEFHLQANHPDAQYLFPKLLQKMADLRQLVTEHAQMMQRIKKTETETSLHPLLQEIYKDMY
Chain of human Peroxisome Proliferator-activated Receptor alpha (PPARa), PPARA (gene 5465) (Q07869 whole entry, looked up, the tested form may be a part): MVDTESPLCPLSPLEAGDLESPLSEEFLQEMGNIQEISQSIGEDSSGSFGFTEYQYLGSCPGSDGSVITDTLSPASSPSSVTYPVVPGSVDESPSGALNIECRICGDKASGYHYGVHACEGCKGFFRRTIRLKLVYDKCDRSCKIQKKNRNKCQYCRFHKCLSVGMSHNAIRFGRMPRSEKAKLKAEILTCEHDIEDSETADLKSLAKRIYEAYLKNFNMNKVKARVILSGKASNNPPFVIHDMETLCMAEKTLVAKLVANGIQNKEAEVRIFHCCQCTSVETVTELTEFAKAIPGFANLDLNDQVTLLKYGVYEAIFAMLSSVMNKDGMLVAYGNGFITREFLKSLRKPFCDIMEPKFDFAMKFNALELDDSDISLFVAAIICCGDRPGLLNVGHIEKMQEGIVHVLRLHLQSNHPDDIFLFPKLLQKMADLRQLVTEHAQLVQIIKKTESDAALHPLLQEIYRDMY
Chain of Myc proto-oncogene protein (Homo sapiens) (P01106 whole entry, looked up): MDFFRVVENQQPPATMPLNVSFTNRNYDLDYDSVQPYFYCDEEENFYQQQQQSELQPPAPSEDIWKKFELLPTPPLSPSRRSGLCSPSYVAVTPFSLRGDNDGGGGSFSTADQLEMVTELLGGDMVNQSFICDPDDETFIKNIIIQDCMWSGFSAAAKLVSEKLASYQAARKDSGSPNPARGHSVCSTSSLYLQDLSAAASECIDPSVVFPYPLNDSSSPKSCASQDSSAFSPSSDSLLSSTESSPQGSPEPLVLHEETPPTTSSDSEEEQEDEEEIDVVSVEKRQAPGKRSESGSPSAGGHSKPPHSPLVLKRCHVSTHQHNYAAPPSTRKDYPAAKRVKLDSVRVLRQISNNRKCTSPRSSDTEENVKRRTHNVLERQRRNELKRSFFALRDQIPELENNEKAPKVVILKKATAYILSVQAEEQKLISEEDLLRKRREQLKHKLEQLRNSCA
Chain of Nuclear receptor subfamily 1 group I member 2 (Homo sapiens) (O75469 whole entry, looked up, the tested form may be a part): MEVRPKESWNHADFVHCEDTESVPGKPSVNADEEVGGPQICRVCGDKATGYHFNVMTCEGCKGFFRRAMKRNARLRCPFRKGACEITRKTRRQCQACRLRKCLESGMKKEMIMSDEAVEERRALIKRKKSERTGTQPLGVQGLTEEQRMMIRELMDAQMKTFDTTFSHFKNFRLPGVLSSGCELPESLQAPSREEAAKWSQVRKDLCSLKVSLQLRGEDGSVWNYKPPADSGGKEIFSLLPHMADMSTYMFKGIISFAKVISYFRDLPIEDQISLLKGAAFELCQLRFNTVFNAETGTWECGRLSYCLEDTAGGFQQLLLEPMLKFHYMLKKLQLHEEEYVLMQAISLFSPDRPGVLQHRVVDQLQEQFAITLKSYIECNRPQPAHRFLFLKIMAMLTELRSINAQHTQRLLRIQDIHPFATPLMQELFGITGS
Chain of Cellular tumor antigen p53 (Homo sapiens) (P04637 whole entry, looked up): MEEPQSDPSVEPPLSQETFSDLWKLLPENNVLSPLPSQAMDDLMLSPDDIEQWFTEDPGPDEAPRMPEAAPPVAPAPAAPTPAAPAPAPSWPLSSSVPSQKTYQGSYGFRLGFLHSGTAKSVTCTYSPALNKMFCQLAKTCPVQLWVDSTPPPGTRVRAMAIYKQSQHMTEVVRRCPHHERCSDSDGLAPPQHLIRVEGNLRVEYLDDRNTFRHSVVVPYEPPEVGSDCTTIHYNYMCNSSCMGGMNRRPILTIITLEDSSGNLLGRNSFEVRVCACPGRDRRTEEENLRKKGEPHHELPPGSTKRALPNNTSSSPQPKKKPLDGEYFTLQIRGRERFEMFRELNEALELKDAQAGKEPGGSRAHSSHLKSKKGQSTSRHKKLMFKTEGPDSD
Chain of human RAR-related Orphan Receptor beta (RORb), RORB (gene 6096) (Q92753 whole entry, looked up, the tested form may be a part): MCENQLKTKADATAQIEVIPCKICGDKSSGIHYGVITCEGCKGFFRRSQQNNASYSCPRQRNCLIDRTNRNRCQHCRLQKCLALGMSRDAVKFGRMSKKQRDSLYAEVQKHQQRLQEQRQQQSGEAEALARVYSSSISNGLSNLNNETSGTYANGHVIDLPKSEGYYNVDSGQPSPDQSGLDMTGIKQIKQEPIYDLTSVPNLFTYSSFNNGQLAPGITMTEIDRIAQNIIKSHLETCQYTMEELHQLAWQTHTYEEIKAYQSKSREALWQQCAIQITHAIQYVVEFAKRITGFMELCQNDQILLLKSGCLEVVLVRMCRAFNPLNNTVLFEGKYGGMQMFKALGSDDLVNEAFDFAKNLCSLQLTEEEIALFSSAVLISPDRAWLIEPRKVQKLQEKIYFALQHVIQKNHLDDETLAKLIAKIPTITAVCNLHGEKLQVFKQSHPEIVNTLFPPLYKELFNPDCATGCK
Chain of Peroxisome proliferator-activated receptor gamma (Homo sapiens) (P37231 whole entry, looked up): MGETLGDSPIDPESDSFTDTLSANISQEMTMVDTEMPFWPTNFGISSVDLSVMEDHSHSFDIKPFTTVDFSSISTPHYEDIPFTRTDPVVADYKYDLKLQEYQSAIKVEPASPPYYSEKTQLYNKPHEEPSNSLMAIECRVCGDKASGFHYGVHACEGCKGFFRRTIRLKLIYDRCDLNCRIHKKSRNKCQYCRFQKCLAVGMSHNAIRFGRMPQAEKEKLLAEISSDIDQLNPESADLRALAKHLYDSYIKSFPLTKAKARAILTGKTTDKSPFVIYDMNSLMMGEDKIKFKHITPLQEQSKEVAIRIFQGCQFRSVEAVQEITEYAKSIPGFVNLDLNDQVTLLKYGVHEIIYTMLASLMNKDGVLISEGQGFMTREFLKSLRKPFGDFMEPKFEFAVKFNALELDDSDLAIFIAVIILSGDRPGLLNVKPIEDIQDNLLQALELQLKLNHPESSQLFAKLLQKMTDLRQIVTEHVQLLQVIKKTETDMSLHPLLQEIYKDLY
Chain of human Retinoic Acid Receptor gamma (RARg), RARG (gene 5916) (P13631 whole entry, looked up): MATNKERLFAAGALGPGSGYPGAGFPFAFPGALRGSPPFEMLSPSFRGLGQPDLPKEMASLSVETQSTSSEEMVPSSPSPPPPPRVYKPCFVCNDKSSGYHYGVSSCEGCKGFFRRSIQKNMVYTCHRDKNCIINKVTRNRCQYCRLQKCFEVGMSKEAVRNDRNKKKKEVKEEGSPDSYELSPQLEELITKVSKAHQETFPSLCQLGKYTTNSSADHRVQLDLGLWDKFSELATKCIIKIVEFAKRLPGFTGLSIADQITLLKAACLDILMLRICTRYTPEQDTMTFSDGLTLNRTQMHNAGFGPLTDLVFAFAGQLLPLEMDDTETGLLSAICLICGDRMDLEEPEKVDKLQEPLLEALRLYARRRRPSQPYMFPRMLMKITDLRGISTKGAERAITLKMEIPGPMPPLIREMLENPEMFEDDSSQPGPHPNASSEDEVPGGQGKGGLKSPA
Chain of human Retinoic Acid Receptor beta (RARb), RARB (gene 5915) (P10826 whole entry, looked up, the tested form may be a part): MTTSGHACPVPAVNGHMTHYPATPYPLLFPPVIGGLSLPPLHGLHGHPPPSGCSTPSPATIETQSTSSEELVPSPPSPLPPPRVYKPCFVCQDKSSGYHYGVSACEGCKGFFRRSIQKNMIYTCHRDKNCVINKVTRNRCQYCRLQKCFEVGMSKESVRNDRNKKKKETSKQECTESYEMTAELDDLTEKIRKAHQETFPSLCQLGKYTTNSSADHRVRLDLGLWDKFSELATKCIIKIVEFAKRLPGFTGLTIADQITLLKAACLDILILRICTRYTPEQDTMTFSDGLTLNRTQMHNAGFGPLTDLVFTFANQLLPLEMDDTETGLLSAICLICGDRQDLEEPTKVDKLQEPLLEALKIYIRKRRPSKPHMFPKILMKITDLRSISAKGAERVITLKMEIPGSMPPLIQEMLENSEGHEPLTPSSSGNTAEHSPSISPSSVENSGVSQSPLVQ

`CC=CCO`: the call in assay [1], in assay [2], in [3], in assay [4], in assay [5] and in [6] was inactive. In addition, the call in assay [7], in assay [8], in assay [9] and in assay [10] was inactive.

As to `NC(=O)N=NC(N)=O`, the call in assay [1], in assay [2], in [3], in [4], in assay [5] and in assay [6] was inactive. Besides, the outcome in [7], in assay [8], in assay [11] and in assay [12] was inactive.

With `O=C(Nc1ccccc1SSc1ccccc1NC(=O)c1ccccc1)c1ccccc1`, the outcome in assay [1], in [2], in [3], in [5], in [6] and in assay [17] was inactive. The half-maximal activity concentration (AC50) (usually the midpoint of the concentration-response curve, whichever way the signal moves) in [4] is 29.2 µM (active); in assay [13] it was 1.15 µM (active); in [14] it was 9.54 µM (active); in assay [15], 11.5 µM (active); in assay [16], 20 µM (active); in assay [7], 23.4 µM (active). Besides, the half-maximal activity concentration (AC50) in assay [18] was 5.29 µM (active); in [12], 8.27 µM (active).

As to `CCCCCCCCCCC=CC#N`, the molecule was classed as inactive in [1], in assay [2], in assay [3], in [5], in [6] and in assay [8]. In assay [19], the result was inactive. The AC50 in assay [4] is 114 µM (active); in assay [7], 38 µM (active); in [11], 28.2 µM (active); in assay [12], 29.9 µM (active).

Turning to `O=C(c1ccc(O)cc1)c1ccc(O)cc1O`, the molecule was called inactive in assay [1], in [2], in [3], in assay [5], in assay [13] and in [14]. Moreover, the outcome in assay [15], in assay [7], in assay [8], in assay [17], in [12] and in assay [19] was inactive. For the same molecule, the AC50 is 100 µM (active) in assay [4]; 100 µM (active) in assay [6]; 15.9 µM (active) in [14]; 13.9 µM (active) and 20 µM (active) in [16]; 20 µM (active) and 15 µM (active) in assay [18].
